Results: PubChem BioAssay (Tox21)
Results filed as inconclusive are left out. Calls of active or inactive are those of the source. Unless noted, calls come from the whole dose curve; as a rule, active = well fitted curve in the direction sought with a large enough effect in the repeat runs; inconclusive = weak or mixed curves; inactive = no such curve, though single readings can be large; an effect the other way counts as inactive or inconclusive.

Assays:
[1] = qHTS assay to identify small molecule agonists of the androgen receptor (AR) signaling pathway in the presence of an antagonist - cell viability counter screen (AID 1259379); note: nearly all actives have a fitted effect of over 25% in size; note: potency is the fitted concentration of half-maximal effect;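 for activity change, negative = cytotoxicity: MDA-kb2 human breast cancer cells carrying an MMTV luciferase reporter; series mostly up to about 92 µM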
How it was run: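 Each compound was tested at 15 concentrations on MDA-kb2 cells in the presence of 3.0uM nilutamide. Viability was measured by CellTiter-Fluor fluorescence after a 16 hr incubation at 37C in a CO2-free atmosphere.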

[2] = qHTS assay to identify small molecule agonists of the estrogen receptor beta (ER-beta) signaling pathway - cell viability counter screen (AID 1259380); note: nearly all actives have a fitted effect of over 30% in size; note: potency is the fitted concentration of half-maximal effect
How it was run: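 Compounds dissolved in DMSO were pin-transferred onto ER-beta-UAS-bla HEK293T cells that had settled 6 hr, and exposure ran 16 hr at 37C. Following the reporter read, CellTiter-Glo luminescence after 30 min at room temperature indicated cytotoxicity.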

[3] = biological target: Androgen receptor (Homo sapiens) (UniProt P10275); experiment: qHTS assay to identify small molecule agonists of the androgen receptor (AR) signaling pathway in the presence of an antagonist (AID 1259381; calls by dose curve; note: nearly all actives have a fitted effect of over 15% in size)
Sequence of Androgen receptor (Homo sapiens) (P10275 whole entry, looked up): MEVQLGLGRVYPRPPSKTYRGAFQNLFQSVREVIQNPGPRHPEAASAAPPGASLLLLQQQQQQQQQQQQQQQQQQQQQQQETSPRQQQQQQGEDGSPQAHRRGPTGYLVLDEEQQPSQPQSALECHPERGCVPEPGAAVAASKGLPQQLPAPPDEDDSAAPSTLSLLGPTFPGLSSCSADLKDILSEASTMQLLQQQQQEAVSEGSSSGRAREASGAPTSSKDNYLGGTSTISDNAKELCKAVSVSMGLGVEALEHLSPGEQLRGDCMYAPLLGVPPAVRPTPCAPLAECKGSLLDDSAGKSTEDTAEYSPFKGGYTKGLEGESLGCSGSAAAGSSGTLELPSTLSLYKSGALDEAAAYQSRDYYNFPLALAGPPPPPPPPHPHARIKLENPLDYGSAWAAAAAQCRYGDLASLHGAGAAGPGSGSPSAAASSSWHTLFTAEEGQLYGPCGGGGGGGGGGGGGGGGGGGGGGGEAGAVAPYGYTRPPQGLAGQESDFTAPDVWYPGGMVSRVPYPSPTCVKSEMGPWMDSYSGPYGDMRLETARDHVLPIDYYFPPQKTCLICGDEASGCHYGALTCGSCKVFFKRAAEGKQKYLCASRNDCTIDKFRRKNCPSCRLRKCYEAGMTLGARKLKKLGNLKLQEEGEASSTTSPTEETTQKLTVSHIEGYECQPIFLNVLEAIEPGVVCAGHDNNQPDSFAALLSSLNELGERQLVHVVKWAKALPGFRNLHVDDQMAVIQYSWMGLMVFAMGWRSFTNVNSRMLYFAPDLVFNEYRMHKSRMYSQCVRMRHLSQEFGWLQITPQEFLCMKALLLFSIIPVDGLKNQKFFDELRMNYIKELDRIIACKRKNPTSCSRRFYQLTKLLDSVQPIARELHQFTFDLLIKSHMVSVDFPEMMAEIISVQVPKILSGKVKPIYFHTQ
How it was run: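 Plated MDA-kb2 cells (3,000/well) were pre-incubated 5hr, given nilutamide (3.0uM final) or buffer, then dosed with compounds in DMSO at 15 concentrations. Luciferase activity was quantified by luminescence after 16hr at 37C.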

[4] = qHTS assay to identify small molecule antagonists of the estrogen receptor beta (ER-beta) signaling pathway - cell viability counter screen (AID 1259382); note: nearly all actives have a fitted effect of over 55% in size; note: potency is the fitted concentration of half-maximal effect; for activity change, negative = cytotoxicity: series mostly up to about 92 µM
How it was run: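 CellTiter-Glo ATP luminescence measured after the LiveBLAzer read in the same wells; ER-beta-UAS-bla HEK293T cells, 16 hr compound treatment with 1nM 17-beta-estradiol agonist at 37C, 5% CO2.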

[5] = biological target: Estrogen receptor (Homo sapiens) (UniProt P03372); experiment: qHTS assay to identify small molecule agonists of the estrogen receptor alpha (ER-alpha) signaling pathway in the presence of an antagonist (AID 1259383; calls by dose curve; note: top concentration of the series differs between compounds; nearly all actives have a fitted effect of over 15% in size)
Sequence of Estrogen receptor (Homo sapiens) (P03372 whole entry, looked up): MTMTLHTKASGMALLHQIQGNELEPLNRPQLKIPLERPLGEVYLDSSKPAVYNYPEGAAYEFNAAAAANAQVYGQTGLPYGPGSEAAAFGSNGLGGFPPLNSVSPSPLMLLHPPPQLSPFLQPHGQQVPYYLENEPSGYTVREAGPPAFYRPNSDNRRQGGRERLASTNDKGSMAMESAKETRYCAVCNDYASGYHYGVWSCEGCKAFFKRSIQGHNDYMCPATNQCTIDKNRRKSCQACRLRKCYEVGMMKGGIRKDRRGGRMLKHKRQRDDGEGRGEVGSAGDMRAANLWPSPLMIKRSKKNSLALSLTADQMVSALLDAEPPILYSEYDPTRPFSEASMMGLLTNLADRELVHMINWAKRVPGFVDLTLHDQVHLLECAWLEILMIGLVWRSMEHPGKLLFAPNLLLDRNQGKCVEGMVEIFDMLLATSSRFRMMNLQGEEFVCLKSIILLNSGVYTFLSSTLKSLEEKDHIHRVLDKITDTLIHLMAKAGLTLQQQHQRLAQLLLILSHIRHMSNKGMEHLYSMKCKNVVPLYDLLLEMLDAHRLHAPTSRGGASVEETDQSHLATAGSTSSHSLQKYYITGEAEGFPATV
How it was run: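 Luminescent ERE-luciferase reporter, VM7Luc4E2 cells (endogenous ER-alpha); 10.0nM ICI-182,780 final; 15-point compound titration; 22hr at 37C; ONE-Glo, 30min RT.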

[6] = qHTS assay to identify small molecule agonists or antagonists of the thyroid stimulating hormone receptor (TSHR) signaling pathway - wild type cell line counter screen (AID 1259384; calls by dose curve)
How it was run: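 Wild-type Hek293 cells, 800/well, 18 h at 37C, then compound with Ro20-1724 for 30 min RT. cAMP by HTRF (cAMP-d2/anti-cAMP cryptate), 1 h RT, fluorescence read. 15 concentrations, triplicates.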

[7] = biological target: Thyrotropin receptor (Homo sapiens) (UniProt P16473); experiment: qHTS assay to identify small molecule antagonists of the thyroid stimulating hormone receptor (TSHR) signaling pathway (AID 1259385; calls by dose curve; note: nearly all actives have a fitted effect of over 20% in size; note: potency is the fitted concentration of half-maximal effect)
Sequence of Thyrotropin receptor (Homo sapiens) (P16473 whole entry, looked up): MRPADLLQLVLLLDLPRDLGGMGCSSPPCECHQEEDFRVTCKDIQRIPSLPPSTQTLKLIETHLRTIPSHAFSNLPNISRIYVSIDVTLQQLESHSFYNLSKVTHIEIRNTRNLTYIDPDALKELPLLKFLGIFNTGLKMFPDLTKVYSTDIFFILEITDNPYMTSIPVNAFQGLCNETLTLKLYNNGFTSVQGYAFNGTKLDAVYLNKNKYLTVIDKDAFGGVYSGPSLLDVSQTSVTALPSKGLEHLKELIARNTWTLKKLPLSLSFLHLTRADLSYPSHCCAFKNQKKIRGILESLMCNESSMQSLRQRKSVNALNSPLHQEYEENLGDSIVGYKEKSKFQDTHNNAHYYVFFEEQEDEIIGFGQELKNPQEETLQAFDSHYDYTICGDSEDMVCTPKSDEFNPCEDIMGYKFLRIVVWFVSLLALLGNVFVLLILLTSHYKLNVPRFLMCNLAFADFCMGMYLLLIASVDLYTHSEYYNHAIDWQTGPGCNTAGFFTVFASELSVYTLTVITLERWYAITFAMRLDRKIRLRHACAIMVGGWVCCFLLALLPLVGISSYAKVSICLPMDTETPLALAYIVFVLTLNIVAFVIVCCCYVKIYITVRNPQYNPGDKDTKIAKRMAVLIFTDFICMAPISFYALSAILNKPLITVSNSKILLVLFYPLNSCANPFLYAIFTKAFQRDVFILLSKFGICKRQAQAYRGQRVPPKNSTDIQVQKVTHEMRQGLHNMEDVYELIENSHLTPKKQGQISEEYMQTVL
How it was run: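 TSHR-HEK293 cells (800/well) plated 18 h, then compounds with Ro20-1724 and TSH at 1.5 ng/mL final, 30 min at room temperature. cAMP quantified by HTRF (cAMP-d2/anti-cAMP-cryptate, 1 h); 15 concentrations in triplicate.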

[8] = qHTS assay to identify small molecule agonists of the estrogen receptor alpha (ER-alpha) signaling pathway in the presence of an antagonist - cell viability counter screen (AID 1259386);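 note: cells exposed to compounds for 22 h at 37 °C before the viability read; nearly all actives have a fitted effect of over 30% in size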; note: potency is the fitted concentration of half-maximal effect; for activity change, negative = cytotoxicity: series mostly up to about 92 µM
How it was run: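 Using estrogen-depleted VM7Luc4E2 cells, the 15-concentration compound series was applied together with 10.0nM ICI-182,780 and incubated 22hr at 37C/5% CO2. Cell viability was then scored by CellTiter-Fluor.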

[9] = biological target: Estrogen receptor beta (Homo sapiens) (UniProt Q92731); experiment: qHTS assay to identify small molecule antagonists of the estrogen receptor beta (ER-beta) signaling pathway (AID 1259378; active = well fitted inhibition curve with a large enough effect in the signal ratio in the repeat runs, not every such curve was filed as active; the % refers to the signal ratio)
Sequence of Estrogen receptor beta (Homo sapiens) (Q92731 whole entry, looked up): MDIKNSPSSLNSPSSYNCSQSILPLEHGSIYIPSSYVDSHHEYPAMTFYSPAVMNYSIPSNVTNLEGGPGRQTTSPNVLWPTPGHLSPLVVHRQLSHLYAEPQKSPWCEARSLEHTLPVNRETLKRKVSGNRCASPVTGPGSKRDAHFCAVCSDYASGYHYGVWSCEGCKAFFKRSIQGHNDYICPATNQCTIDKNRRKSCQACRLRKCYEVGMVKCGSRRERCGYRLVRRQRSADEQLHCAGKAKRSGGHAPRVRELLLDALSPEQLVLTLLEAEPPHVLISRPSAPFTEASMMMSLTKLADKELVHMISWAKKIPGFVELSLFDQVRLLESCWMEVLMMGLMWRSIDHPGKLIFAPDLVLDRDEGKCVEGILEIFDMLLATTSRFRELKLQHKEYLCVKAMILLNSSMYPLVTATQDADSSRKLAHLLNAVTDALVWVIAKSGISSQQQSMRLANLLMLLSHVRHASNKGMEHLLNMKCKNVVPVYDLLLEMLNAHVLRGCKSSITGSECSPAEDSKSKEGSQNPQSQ
How it was run: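 ER-beta-UAS-bla HEK293T cells in 2% charcoal-stripped FBS medium treated with compound plus 1nM final 17-beta-estradiol for 16 hr at 37C. Beta-lactamase reporter read by FRET substrate fluorescence after 2 hours at room temperature.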

[10] = biological target: Estrogen receptor beta (Homo sapiens) (UniProt Q92731); experiment: qHTS assay to identify small molecule agonists of the estrogen receptor beta (ER-beta) signaling pathway (AID 1259377; active = well fitted activation curve with a large enough effect in the signal ratio in the repeat runs, not every such curve was filed as active; the % refers to the signal ratio)
How it was run: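 ER-beta-UAS-bla HEK293T (GripTite) cells carrying a UAS-driven beta-lactamase reporter, in medium with 2% charcoal-stripped FBS, were exposed to compounds for 16 hr at 37C; LiveBLAzer B/G FRET substrate was then added and fluorescence read after 2 hours at room temperature.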
% is set by controls: 0 for no effect and ±100 for the full control effect.

NS(=O)(=O)c1ccc(N2CCCCS2(=O)=O)cc1
inactive: Potency [1] | Potency [2] | Potency [3] | Potency [4] | Potency [5] | Potency [6] | Potency [7] | Potency [8]

CN(C)c1ccc(C(c2ccccc2)c2ccc(N(C)C)cc2)cc1
active: Potency [2] 17.2 µM
inactive: Potency [1] | Potency [3] | Potency [6] | Potency [7] | Potency [8]

COc1cc2nc(Cl)nc(N)c2cc1OC
inactive: Potency [1] | Potency [2] | Potency [3] | Potency [4] | Potency [5] | Potency [8]

COc1ccc(C(=O)Nc2nc3ccccc3c(NCc3ccccc3)c2C#N)cc1
active: Potency [2] 27.3 µM
inactive: Potency [9] | Potency [1] | Potency [5]

O=C(O)c1ccc(-n2nc(-c3ccccc3O)nc2-c2ccccc2O)cc1
inactive: Potency [1] | Potency [2] | Potency [4] | Potency [5]

Clc1ccc2c(c1)CCc1cccnc1C2=C1CCNCC1
active: Potency [2] 33.5 µM | Potency [4] 18.8 µM | Potency [7] 26.6 µM
inactive: Potency [10] | Potency [5] | Potency [6] | Potency [8]

C/C(=C(\CCOP(=O)(O)O)SC(=O)c1ccccc1)N(C=O)Cc1cnc(C)nc1N
inactive: activity change, negative = cytotoxicity [1] 1.6% [at 8.39 µM] | activity change, negative = cytotoxicity [2] 7.29% [at 8.39 µM] | activation [3] -1.54% [at 8.39 µM] | activity change, negative = cytotoxicity [4] 2.09% [at 8.39 µM] | activation [5] 0.094% [at 8.39 µM] | cAMP activity change [6] -0.23% [at 8.39 µM, hits give high values] | activity change, negative = inhibition [7] -1.28% [at 8.39 µM]

Cc1nn(C)c(Oc2ccccc2)c1/C=N/OCc1ccc(C(=O)OC(C)(C)C)cc1
inactive: Potency [2] | Potency [3] | Potency [4] | Potency [5] | Potency [6]
active: Potency [1] 0.0306 µM | Potency [8] 0.0863 µM

Nc1ccc(N)c2c1C(=O)c1ccccc1C2=O
active: Potency [1] 21.7 µM | Potency [2] 7.7 µM | Potency [8] 9.69 µM
inactive: Potency [9] | Potency [3]

CC(COCCO)OCCO (centres undefined)
inactive: Potency [1] | Potency [2] | Potency [3] | Potency [4] | Potency [6] | Potency [7]

CC(C)(C)Cl
inactive: Potency [9] | Potency [1] | Potency [2] | Potency [4] | Potency [5] | Potency [7]

C=C(C)C(=O)OCCO
inactive: Potency [1] | Potency [2] | Potency [4] | Potency [5] | Potency [6] | Potency [7] | Potency [8]

CCCCCCCCCCCc1ccccc1
inactive: Potency [1] | Potency [2] | Potency [4] | Potency [5] | Potency [7]

N=c1ccn2c(n1)O[C@H]1[C@H](O)[C@@H](CO)O[C@H]12
inactive: Potency [1] | Potency [2] | Potency [4] | Potency [5] | Potency [6] | Potency [7] | Potency [8]

CCOC(=O)C1=C[C@]2(CC)CCCN3CCc4c(n1c1ccccc41)[C@@H]32
inactive: Potency [1] | Potency [4] | Potency [5] | Potency [6] | Potency [7] | Potency [8]
active: Potency [2] 26.6 µM

CC(C)Cc1ccc(C(C)C(=O)OCc2ccccn2)cc1 (centres undefined)
inactive: Potency [1] | Potency [2] | Potency [4] | Potency [5] | Potency [6]

CCCCC(CC)COC(=O)CCCCCCCCC(=O)OCC(CC)CCCC (centres undefined)
inactive: Potency [1] | Potency [2] | Potency [4] | Potency [5] | Potency [6] | Potency [8]

C=CC1CC2C=CC1C2 (centres undefined)
inactive: Potency [1] | Potency [2] | Potency [4] | Potency [5] | Potency [8]

CCC(C)O (centres undefined)
inactive: Potency [1] | Potency [2] | Potency [4] | Potency [6]

OC(C#CCN1CCCC1)(c1ccccc1)c1ccccc1
inactive: Potency [1] | Potency [2] | Potency [4] | Potency [6] | Potency [7] | Potency [8]

O=C1CCC(=O)O1
inactive: Potency [1] | Potency [2] | Potency [4] | Potency [5] | Potency [8]

COC(C)OC
inactive: Potency [1] | Potency [2] | Potency [4] | Potency [5] | Potency [6] | Potency [8]
